From PubChem BioAssay (NCI) come the findings set out here.

Test systems include DU-145 prostate; K-562 leukemia; MALME-3M melanoma; MDA-MB-231 breast; RXF 393 renal; SF-268 CNS; SF-295 CNS; SF-539 CNS; UACC-257 melanoma; M14 melanoma.
Assay in all cases: NCI-60 one-dose screen, 48 h (100 = growth as untreated, 0 = no growth, -100 = all killed)
Holding throughout (conditions): 10 µM unless noted

About 83,000 compounds went through this panel and 20% of them were active in at least one assay; those are over-represented in the sample as a whole.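 The endpoint reported here, percent growth, reads 100 for growth as untreated, 0 for no net growth and -100 for all cells dead.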 Unmarked numbers belong to inactive results. Calls of active or inactive are those of the source. Rule for the calls: active = growth percent below 10; inactive = the rest.

As for `O=C(O)/C(=C/c1ccc(O)cc1)c1ccccc1`, the growth in the assay with DU-145 prostate was 97.9%; with K-562 leukemia, 104%; with MALME-3M melanoma, 94.5%; in the assay with MDA-MB-231 breast, 103%; in the assay with RXF 393 renal, 70.6%; in the assay on SF-268 CNS, 95.8%. The growth in the assay with SF-295 CNS is 105%; in the assay on SF-539 CNS, 122%; in the assay with UACC-257 melanoma it was 90.3%; in the assay with M14 melanoma, 97.5%.

As to `CCN1CCN(c2nc(C)cc(N(CCCNc3ccnc4cc(Cl)ccc34)Cc3ccco3)n2)CC1`, the growth in the assay on DU-145 prostate was 55.5%; in the assay with K-562 leukemia, 8.16% (active); with MALME-3M melanoma, -6.8% (active); in the assay on MDA-MB-231 breast, 11.6%; in the assay on RXF 393 renal it was 48.5%; in the assay with SF-268 CNS, 55.7%. In addition, the growth in the assay with SF-295 CNS was 51%; in the assay with SF-539 CNS it was -63.5% (active); with UACC-257 melanoma, -2.43% (active); in the assay on M14 melanoma it was -76% (active).

As for `N#C/C(=C\c1ccc(-c2cccc(C(F)(F)F)c2)o1)c1nc(-c2ccco2)cs1`, the growth is 105% in the assay with DU-145 prostate; 92.3% with K-562 leukemia; 93.8% in the assay on MALME-3M melanoma; 78.9% with MDA-MB-231 breast; 107% in the assay with RXF 393 renal; 99.8% in the assay with SF-268 CNS. The growth in the assay with SF-295 CNS is 94.2%; in the assay on SF-539 CNS, 91.4%; in the assay on UACC-257 melanoma, 105%; in the assay with M14 melanoma, 97.8%.

For `c1cnc2[nH]cc(-c3csc(-c4cn(CCCN5CCCCC5)c5ccccc45)n3)c2c1`, the growth was 67% in the assay with DU-145 prostate; -45.4% (active) with K-562 leukemia; -55% (active) with MALME-3M melanoma; 45% with MDA-MB-231 breast; 52.3% in the assay on RXF 393 renal; 58.9% in the assay on SF-268 CNS. Moreover, the growth with SF-295 CNS is 88.8%; in the assay with SF-539 CNS it was -48.5% (active); in the assay on UACC-257 melanoma it was 92%; in the assay with M14 melanoma, -77.8% (active).

Take `COc1cc(-c2cc3ncccc3c3nc(OCCN(C)C)c4cccnc4c23)cc(OC)c1OC`: the growth with DU-145 prostate is 1.52% (active); in the assay on K-562 leukemia, 7.73% (active); in the assay with MALME-3M melanoma, 8.86% (active); in the assay on MDA-MB-231 breast, 20.2%; in the assay on RXF 393 renal, -72.1% (active); with SF-268 CNS, 23.1%. The growth in the assay with SF-295 CNS was 9.6% (active); in the assay on SF-539 CNS, 17.9%; in the assay on UACC-257 melanoma, 15.1%; in the assay on M14 melanoma it was 23%.

In the case of `Fc1ccc(Nc2ccc3c(OCCCN4CCOCC4)cccc3n2)cc1F`, the growth is 76.9% with DU-145 prostate; 1.64% (active) in the assay on K-562 leukemia; 70.3% with MALME-3M melanoma; 29.8% with MDA-MB-231 breast; 80.5% in the assay on RXF 393 renal; 71.3% in the assay on SF-268 CNS. The growth in the assay with SF-295 CNS is 78.3%; in the assay on SF-539 CNS, 52.2%; in the assay with UACC-257 melanoma, 94%; in the assay with M14 melanoma it was 69.2%.

As for `Cc1cc(Cl)nc(N(CCNc2ccnc3cc(Cl)ccc23)Cc2ccco2)n1`, the growth is 52.2% with DU-145 prostate; 16.2% in the assay on K-562 leukemia; 81.3% in the assay on MALME-3M melanoma; 19.3% with MDA-MB-231 breast; -15.7% (active) in the assay with RXF 393 renal; 66.7% in the assay on SF-268 CNS. Also, the growth in the assay with SF-295 CNS was 59.4%; with SF-539 CNS it was -41.6% (active); with UACC-257 melanoma, 115%; in the assay with M14 melanoma it was 55.3%.

Consider `COc1cnc2c(c1)C(=O)c1c-2n(CCCNCCN2CCOCC2)c(=O)c2cc([N+](=O)[O-])ccc12`, for which the growth with DU-145 prostate was 2.63% (active); in the assay with K-562 leukemia, 0.36% (active); in the assay on MALME-3M melanoma, -11.7% (active); with MDA-MB-231 breast, 2.48% (active); with RXF 393 renal it was -32.3% (active); in the assay with SF-268 CNS it was 12.3%. In addition, the growth in the assay on SF-295 CNS is 1.52% (active); in the assay with SF-539 CNS it was -1.79% (active); in the assay with UACC-257 melanoma, 5.34% (active); in the assay with M14 melanoma, 6.27% (active).

In the case of `CCN1CCN(C(=O)[C@@]2(C)CC[C@]3(C)CC[C@]4(C)C(=CC(=O)[C@@H]5[C@@]6(C)CC[C@H](OCCC#N)C(C)(C)[C@@H]6CC[C@]54C)[C@@H]3C2)CC1`, the growth was 97% in the assay on DU-145 prostate; 31.8% with K-562 leukemia; 65.3% in the assay on MALME-3M melanoma; 97.5% in the assay with MDA-MB-231 breast; 85% in the assay with RXF 393 renal; 90.4% in the assay on SF-268 CNS. Further, the growth was 84% in the assay on SF-295 CNS, 80.4% in the assay on SF-539 CNS, 88.4% in the assay with UACC-257 melanoma and 96% in the assay with M14 melanoma.

Turning to `N#CC1=C(N)Oc2c(sc3c(F)cccc23)C1c1ccc(Cl)cc1` (stereo not given), the growth is 41% in the assay on DU-145 prostate; 14.2% with K-562 leukemia; 57.9% in the assay with MALME-3M melanoma; 43.5% in the assay with MDA-MB-231 breast; 9.87% (active) in the assay on RXF 393 renal; 45.3% in the assay on SF-268 CNS. Also, the growth in the assay on SF-295 CNS was 20.2%; in the assay on SF-539 CNS, -0.306% (active); in the assay on UACC-257 melanoma, 66.4%; in the assay on M14 melanoma, -26.1% (active).

In the case of `C=C1C(=O)O[C@H]2[C@H]1CC/C(COC(=O)NCc1c[nH]c3ccccc13)=C\CC[C@@]1(C)O[C@@H]21`, the growth in the assay on DU-145 prostate is 29.2%; in the assay on K-562 leukemia, 12.7%; in the assay on MALME-3M melanoma, 52.7%; with MDA-MB-231 breast, 42%; in the assay with RXF 393 renal it was 17.5%; with SF-268 CNS, 70.8%. Besides, the growth was 94.6% with SF-295 CNS, 7.38% (active) in the assay on SF-539 CNS, 75.2% in the assay with UACC-257 melanoma and 48.7% with M14 melanoma.

Take `CC(=O)n1c(/C(C#N)=C/c2ccc(N(C)C)cc2)cc2ccccc21`: the growth with DU-145 prostate was 35.8%; in the assay on K-562 leukemia it was 15%; in the assay with MALME-3M melanoma it was 57%; in the assay with MDA-MB-231 breast, 44.7%; in the assay with RXF 393 renal it was 24.6%; with SF-268 CNS, 56.9%. Moreover, the growth was 7.39% (active) in the assay with SF-295 CNS, 17.1% in the assay on SF-539 CNS, 68.6% in the assay with UACC-257 melanoma and 26.8% with M14 melanoma.
